Measurements reported in the supplement of paper PMC7156485.
± gives the standard deviation of the averaged measurements.

Columns and labels:
Conditions in all cases: concentration: 10 µM; 24 h
[1] = test system: HCC1569; assay: cell number relative to DMSO (% of DMSO); higher = more cells (less growth inhibition / toxicity)
In short: (§1)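 HCC1569 and TDF cells were seeded at 800 per well in 384-well plates in RPMI with 10% FBS and treated with compounds at 10 µM for 24 h at 37 °C, in triplicate. After fixation in 3.7% formaldehyde, cells were stained with a rabbit anti-H1.0 antibody, an AlexaFluor 647 secondary and DAPI, and six fields per well were imaged at ×10. H1.0 nuclear intensity or cell number is given as percent of the plate control, using the median of replicates, with HCC1569 values smoothed for positional effects.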

[2] = test system: TDF; assay: as above
In short: as §1

[3] = test system: TDF; assay: H1.0 immunofluorescence intensity relative to DMSO (% of DMSO); higher = stronger H1.0 induction, active = 120 or more
In short: as §1

[4] = test system: HCC1569; assay: H1.0 immunofluorescence intensity relative to DMSO (% of DMSO); higher = stronger H1.0 induction, active = 140 or more
In short: as §1
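Throughout, for H1.0 immunofluorescence intensity relative to DMSO: TDF is a line of transformed human dermal fibroblasts of mesenchymal origin.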
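Throughout, for cell number relative to DMSO: TDF denotes transformed human dermal fibroblasts of mesenchymal origin.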

Row | SMILES | cell number [1] | cell number [2] | H1.0 immunofluorescence intensity [3] | H1.0 immunofluorescence intensity [4]
1 | CC1=CC2c3cccc4[nH]cc(c34)CC2N(C)C1 (stereo unspecified) [Agroclavine] | 100 | 103 | 95.3 (inactive) | 98.1 (inactive)
2 | Cc1nc(-c2ccc(-c3ccc(C(=O)N4CCc5cc6c(cc54)C4(CCN(C)CC4)CO6)cc3)c(C)c2)no1.Cl | 70.1 | 94.7 | 114 (inactive) | 150 (active)
3 | CCCC[N+]1(C)C2CC(OC(=O)C(CO)c3ccccc3)CC1C1OC12.[Br-] (single isomer, unassigned; (-)) [(-)-Scopolamine,n-Butyl-, bromide] | 101 | 106 | 96 (inactive) | 109 (inactive)
4 | CC1OC(=O)C2CC3CCCCC3C(C=CC3CCCC(C)N3C)C12 (single isomer, unassigned; (+)) [(+)-Himbacine] | 102 | 112 | 91 (inactive) | 109 (inactive)
5 | Cc1ccc(S(=O)(=O)NC(CCCCN)C(=O)CCl)cc1.Cl [Na-p-Tosyl-L-lysine chloromethyl ketone hydrochloride] | 98.8 | 104 | 95.7 (inactive) | 101 (inactive)
6 | COc1ccc2c(c1O)-c1cccc3c1C(C2)N(C)CC3.Cl (stereo not drawn) [R(-)-Apocodeine hydrochloride] | 103 | 89.9 | 97.6 (inactive) | 87.5 (inactive)
7 | CC1OC(OC2CC(O)C3(CO)C4C(O)CC5(C)C(C6=CC(=O)OC6)CCC5(O)C4CCC3(O)C2)C(O)C(O)C1O (single isomer, unassigned; (-)) [(-)-Ouabain] | 49.5 ± 1.9 | 42.1 ± 1.4 | 119 (inactive) | 130 (inactive)
8 | CCN(CC)c1ncnc2c1ncn2C1OC(COP(=O)([O-])OP(=O)([O-])C(Br)(Br)P(=O)([O-])O)C(O)C1O.[Na+].[Na+].[Na+] (stereo unspecified) | 102 | 101 | 92.6 (inactive) | 96.5 (inactive)
9 | CC(=O)C1CCC2C3CCC4CC(O)CCC4(C)C3CCC12C (stereo not drawn) [5alpha-Pregnan-3alpha-ol-20-one] | 98.3 | 107 | 90.5 (inactive) | 102 (inactive)
10 | Cn1ncnc1COc1nn2c(-c3c(F)cccc3F)nnc2cc1C1CCC1 | 102 | 100 | 93.6 (inactive) | 99.6 (inactive)
11 | CC(N)C(O)c1ccccc1 (stereo unspecified) [Phenylpropanolamine] | 102 | 94 | 100 (inactive) | 99.8 (inactive)
12 | CS(=O)(=O)O.O.Oc1ccc2c3c1OC1c4oc5ccccc5c4CC4(O)C(C2)N(CC2CC2)CCC314 (stereo unspecified) [Naltriben methanesulfonate hydrate] | 98.9 | 101 | 92.8 (inactive) | 119 (inactive)
13 | CN1C(=O)C23CC4=CC=CC(O)C4N2C(=O)C1(CO)SS3 (stereo unspecified) [Gliotoxin] | 0.969 | 0.3 |  | 
14 | CCCCCCCCCCCCCCCCOCC(O)COP(=O)([O-])OCC[N+](C)(C)C (stereo unspecified) | 101 | 105 | 97.4 (inactive) | 104 (inactive)
15 | NC(Cn1oc(=O)[nH]c1=O)C(=O)O (single isomer, unassigned; (+)) [(+)-Quisqualic acid] | 101 | 94.1 | 93.9 (inactive) | 103 (inactive)
16 | CN(C)C(=O)C(CCN1CCC(O)(c2ccc(Cl)cc2)CC1)(c1ccccc1)c1ccccc1.Cl [Loperamide.HCl] | 102 | 98.6 | 97.6 (inactive) | 105 (inactive)
17 | CCN1CC2(C)CCC(OC)C34C2C(OC(C)=O)C2(OCOC25CC(OC)C2CC3(O)C5C2OC)C14 (stereo unspecified) [Deltaline] | 105 | 104 | 98.2 (inactive) | 96.9 (inactive)
18 | CC(CCc1ccccc1)NC(C)C(O)c1ccc(O)cc1.Cl (stereo unspecified) [Nylidrin hydrochloride] | 102 | 109 | 92.4 (inactive) | 96.5 (inactive)
19 | COC1=CC(=O)OC(CCc2ccc3c(c2)OCO3)C1 (stereo unspecified) [Dihydromethysticin] | 96.6 | 105 | 90.4 (inactive) | 83.9 (inactive)
20 | Br.C#CCOC(=O)C1=CCCN(C)C1 [Arecaidine propargyl ester hydrobromide] | 100 | 98.1 | 93.1 (inactive) | 92.2 (inactive)
21 | CCC1=CC2CN3CCc4c([nH]c5ccccc45)C(C(=O)OC)(C2)C13 (stereo unspecified) [Catharanthine] | 104 | 94.7 | 102 (inactive) | 92.1 (inactive)
22 | CC(=O)OC1C(c2ccc(=O)oc2)C2(C)CCC3C(CCC4CC(O)CCC43C)C23OC13 (stereo unspecified) [Cinobufagin] | 53.5 | 42.2 | 115 (inactive) | 99.5 (inactive)
23 | CC1=C2C(=O)C3C(CC=C4CC(O)CCC43C)C2CCC12OC1CC(C)CNC1C2C (stereo unspecified) [Jervine] | 97.9 | 104 | 94.3 (inactive) | 92 (inactive)
24 | CC12Cc3cn[nH]c3CC1CCC1C2CCC2(C)C1CCC2(C)O (stereo unspecified) [Stanozolol] | 94.4 | 99.5 | 97.2 (inactive) | 87.3 (inactive)

Row | SMILES | cell number [1] | cell number [2] | H1.0 immunofluorescence intensity [3] | H1.0 immunofluorescence intensity [4]
25 | CC1CCCC(O)CCCCCc2cc(O)cc(O)c2C(=O)O1 (stereo unspecified) | 102 | 93.5 | 91.8 (inactive) | 99.2 (inactive)
26 | C[N+]1(C)C2CCC1CC(OC(=O)C(CO)c1ccccc1)C2.[Br-] (stereo unspecified) [Atropine methyl bromide] | 102 | 105 | 91.2 (inactive) | 93.9 (inactive)
27 | C#CCNC(C)Cc1ccccc1.Cl (stereo not drawn) [R-(-)-Desmethyldeprenyl hydrochloride] | 102 | 103 | 97.2 (inactive) | 90.7 (inactive)
28 | C[N+]1([O-])C2CCC1CC(OC(=O)C(CO)c1ccccc1)C2.Cl (stereo unspecified) | 97.9 | 107 | 92.4 (inactive) | 85 (inactive)
29 | O=C(O)C1C2CCC(O2)C1C(=O)O (stereo unspecified) [Endothall] | 97.6 | 97.8 | 108 (inactive) | 129 (inactive)
30 | CCC(C(=O)O)C1CCC(C)C(C(C)C(O)C(C)C(=O)C(CC)C2OC3(C=CC(O)C4(CCC(C)(C5CCC(O)(CC)C(C)O5)O4)O3)C(C)CC2C)O1 (stereo unspecified) [Salinomycin] | 87.1 | 87.7 | 111 (inactive) | 110 (inactive)
31 | Br.CN1CCc2cc(O)cc3c2C1Cc1ccc(O)c(O)c1-3 (stereo not drawn) [R(-)-2,10,11-Trihydroxyaporphine hybrobromide] | 99 | 113 | 84.4 (inactive) | 94.3 (inactive)
32 | COc1cc2c(c3oc4cccc(O)c4c(=O)c13)C1C=COC1O2 (stereo unspecified) [Sterigmatocystin] | 80.2 | 75.6 | 96.5 (inactive) | 92.2 (inactive)
33 | CC(C)NP(=O)(NC(C)C)OP(=O)(NC(C)C)NC(C)C [Tetraisopropyl pyrophosphoramide] | 99.2 | 104 | 94.9 (inactive) | 105 (inactive)
34 | C[N+]1(C)C2CC(OC(=O)C(CO)c3ccccc3)CC1C1OC12.O=[N+]([O-])[O-] (single isomer, unassigned; (-)) [(-)-Scopolamine methyl nitrate] | 99.7 | 98.7 | 93.1 (inactive) | 106 (inactive)
35 | CCCCCC=CCC=CCC=CCC=CCCCC(=O)NCC(=O)O [N-arachidonylglycine] | 101 | 99.4 | 98.2 (inactive) | 99.6 (inactive)
36 | CC1OC(OC2CC(O)C3(CO)C4C(O)CC5(C)C(C6COC(=O)C6)CCC5(O)C4CCC3(O)C2)C(O)C(O)C1O (stereo unspecified) [Dihydroouabain] | 61.7 | 43.7 | 104 (inactive) | 82.2 (inactive)
37 | CCN(C)C(=O)Oc1cccc(C(C)N(C)C)c1 (stereo unspecified) [Rivastigmine] | 102 | 114 | 90 (inactive) | 105 (inactive)
38 | NC(Cn1oc(=O)[nH]c1=O)C(=O)O (stereo unspecified) [Quisqualic acid] | 100 | 94.9 | 102 (inactive) | 92.7 (inactive)
39 | CCC1(O)C(=O)OCc2c1cc1n(c2=O)Cc2cc3ccccc3nc2-1 (stereo unspecified) [Camptothecin] | 54.2 ± 2.9 | 24 ± 1.1 | 128 (active) | 120 (inactive)
40 | CCCC[N+]1(C)C2CC(OC(=O)C(CO)c3ccccc3)CC1C1OC12 (stereo unspecified) [Scopolamine N-butyl] | 103 | 111 | 91.4 (inactive) | 100 (inactive)
41 | COc1cc2c3cc1Oc1c(OO)c(OC)cc4c1C(Cc1ccc(cc1)Oc1cc(ccc1O)CC3N(C)CC2)N(C)CC4.O=S(=O)(O)O (stereo unspecified) [Oxyacanthine sulfate] | 55.6 | 11.7 | 186 (active) | 148 (active)
42 | Cl.NCCc1ccc(S(=O)(=O)F)cc1 [4-(2-Aminoethyl)benzenesulfonyl fluoride hydrochloride] | 100 | 107 | 93.2 (inactive) | 88.6 (inactive)
43 | CCCCCC(C=CC=CCC=CCC=CCCCC(=O)O)OO (stereo unspecified) | 106 | 100 | 96.4 (inactive) | 113 (inactive)
44 | OC1CN2CCC(O)C2C(O)C1O (stereo unspecified) [Castanospermine] | 100 | 104 | 89.5 (inactive) | 90.4 (inactive)
45 | Cl.O=C(N[C@H]1CN2CCC1CC2)c1c[nH]c2ccsc2c1=O | 106 | 94.7 | 98.3 (inactive) | 107 (inactive)
46 | COCC1OC(=O)c2coc3c2C1(C)C1=C(C3=O)C2CCC(=O)C2(C)CC1OC(C)=O (stereo unspecified) [Wortmannin] | 43.3 | 91.8 | 90.9 (inactive) | 140 (inactive)
47 | Br.CCCN(CCC)CCc1ccc(O)c(O)c1 [Dipropyldopamine hydrobromide] | 97.9 | 104 | 90.8 (inactive) | 100 (inactive)
